Activity calls are given as the source filed them. Unless noted, the call rests on the fitted dose curve; in most records, active means well fitted curve in the direction sought with a large enough effect in the repeat runs; inconclusive means weak or mixed curves; inactive means no such curve, though single readings can be large; an effect the other way counts as inactive or inconclusive.
Experiments:
[1] = qHTS assay for small molecule agonists of the p53 signaling pathway (AID 651631; calls by dose curve; further: nearly all actives have a fitted effect of over 15% in size; further: potency means the concentration at half of the fitted maximal effect); details: HCT-116 p53RE-bla reporter, beta-lactamase FRET ratio, 16 h; series mostly up to 73.3 µM
Outline: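 Agonist mode screen using a stably integrated beta-lactamase gene under p53 response elements in HCT-116 cells. Compound exposure lasts 16 h at 37 °C; fluorescence intensity is measured following 2 h FRET substrate loading.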

[2] = qHTS assay for small molecules that induce genotoxicity in human embryonic kidney cells expressing luciferase-tagged ATAD5 (AID 651632); details: HEK293T ATAD5-luciferase induction, 16 h; series mostly up to 83.3 µM; further: nearly all actives have a fitted effect of over 15% in size
Outline: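 Luminescent reporter readout, HEK293T ATAD5-luc line: 16 hr drug exposure (37C, 5% CO2) followed by Amplite, 30 min RT.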

[3] = qHTS assay for small molecule agonists of the p53 signaling pathway - cell viability (AID 651633; calls by dose curve; further: nearly all actives have a fitted effect of over 30% in size; further: potency means the concentration at half of the fitted maximal effect); details: p53RE-bla HCT-116 viability, ATP luminescence, 16 h; series mostly up to 83.3 µM
Outline: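 Viability counter-read: CellTiter-Glo luminescence (30 min, room temperature) in the same p53RE-bla plates. These plates had been exposed to compounds for 16 h at 37 C.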

[4] = qHTS assay for small molecules that induce genotoxicity in human embryonic kidney cells expressing luciferase-tagged ATAD5 - cell viability (AID 651634; calls by dose curve; further: nearly all actives have a fitted effect of over 25% in size; further: potency means the concentration at half of the fitted maximal effect); details: HEK293T ATAD5-luc cells viability, CellTiter-Fluor, 15.5 h; series mostly up to 83.3 µM
Outline: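 Viability read: CellTiter-Fluor fluorescence, 30 min at 37C. Cells: HEK293T, luciferase-tagged ATAD5. Exposure: 15.5 hr, 37C, 5% CO2, compound or DMSO vehicle.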

[5] = qHTS assay for small molecule disruptors of the mitochondrial membrane potential - cell viability (AID 720634; calls by dose curve; further: nearly all actives have a fitted effect of over 20% in size; further: potency means the concentration at half of the fitted maximal effect); details: HepG2 viability, ATP luminescence (CellTiter-Glo), 1 h; series mostly up to 83.2 µM
Outline: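 HepG2, 1 hr compound, 37 C. ATP luminescence via CellTiter-Glo, 30 min RT, same well as m-MPI.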

[6] = qHTS assay for small molecule disruptors of the mitochondrial membrane potential (AID 720635); details: HepG2 mitochondrial membrane potential, Mito-MPS dye ratio; series mostly up to 83.2 µM; further: potency means the concentration at half of the fitted maximal effect
Outline: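 Mitochondrial membrane potential tracked with Mito-MPS dye, red aggregates (ex 540/em 590 nm) against green monomers (ex 490/em 535 nm). Compound treatment 1 hr at 37C, dye 30 min in HepG2.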

[7] = qHTS assay to test for compound auto fluorescence at 590 nm (red) in HepG2 cells (AID 720674); details: HepG2 autofluorescence, red 540/590 nm, 1 h; series mostly up to 46 µM
Outline: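 We screened compounds on adherent HepG2 cells, incubating them for an hour at 37 C in 5% CO2 before reading emission at 590 nm under 540 nm excitation; values reflect equivalence to Rose Bengal sodium fluorescence.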

[8] = qHTS assay to test for compound auto fluorescence at 535 nm (green) in HepG2 cells (AID 720675); details: green autofluorescence 485/535 nm, 1 h; series mostly up to 46 µM
[9] = qHTS assay to test for compound auto fluorescence at 460 nm (blue) in HEK293 cells (AID 720678); details: blue autofluorescence 405/460 nm; series mostly up to 46 µM
Outline: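 Measured: blue fluorescence (Ex 405/Em 460 nm) of compound-treated HEK293 cells, incubated overnight at 37C with 5% CO2 and scaled to triamterene equivalents.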

[10] = qHTS assay to test for compound auto fluorescence at 590 nm (red) in HEK293 cells (AID 720679); details: red autofluorescence 540/590 nm; series mostly up to 46 µM
Outline: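 Using HEK293 cells at 2,000 per well, the screen added 23 nL of each compound after cell attachment and incubated overnight (37C, 5% CO2). The plate reader then captured red-label fluorescence, Ex/Em 540/590nm.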

[11] = qHTS assay to test for compound auto fluorescence at 535 nm (green) in HEK293 cells (AID 720680); details: green autofluorescence 485/535 nm; series mostly up to 46 µM
[12] = qHTS assay to test for compound auto fluorescence at 460 nm (blue) in HEK293 cell free culture (AID 720681); details: cell-free medium, autofluorescence 405/460 nm (blue); series mostly up to 46 µM
Outline: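 Blue fluorescence (Ex 405/Em 460 nm, triamterene-equivalent) was read immediately after pin transfer of compound or DMSO into medium (DMEM, 10% FBS) without cells.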

[13] = qHTS assay to test for compound auto fluorescence at 535 nm (green) in HEK293 cell free culture (AID 720682); details: cell-free medium, green autofluorescence 485/535 nm, stronger effect = higher value; series mostly up to 46 µM
Outline: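 No cells present: wells hold DMEM supplemented with 10% FBS, into which compound or vehicle is pinned. Green emission is then recorded (485 nm excitation, 535 nm emission) and scaled to fluorescein.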

[14] = qHTS assay to test for compound auto fluorescence at 590 nm (red) in HEK293 cell free culture (AID 720683); details: cell-free medium autofluorescence, Ex540/Em590 red; series mostly up to 46 µM
Outline: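 Red-channel autofluorescence of compounds in culture medium (DMEM, 10% FBS), no cells, measured at 540/590 nm. Rose Bengal sodium is the reference fluorophore for equivalence.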

[15] = qHTS assay to test for compound auto fluorescence at 590 nm (red) in HepG2 cell free culture (AID 720684); details: cell-free medium autofluorescence, red 540/590 nm; series mostly up to 46 µM
Outline: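 Plate contents were MEM with 10% FBS plus test compound or DMSO, no cells. Fluorescence was recorded with 540 nm excitation and 590 nm emission.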

[16] = qHTS assay to test for compound auto fluorescence at 460 nm (blue) in HepG2 cell free culture (AID 720685); details: Cell-free culture medium, blue autofluorescence 405/460 nm; series mostly up to 46 µM
Outline: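 Compound (23 nL) or DMSO pinned into cell-free MEM with 10% FBS; blue fluorescence read at 405/460 nm excitation/emission, expressed as auto-fluorescence equivalency to triamterene.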

[17] = qHTS assay to test for compound auto fluorescence at 535 nm (green) in HepG2 cell free culture (AID 720686); details: Cell-free medium, green autofluorescence 485/535 nm; series mostly up to 46 µM
[18] = qHTS assay to test for compound auto fluorescence at 460 nm (blue) in HepG2 cells (AID 720687); details: autofluorescence 405/460 nm, 1 h; series mostly up to 46 µM
Outline: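 Blue-channel autofluorescence (Ex/Em 405/460 nm, triamterene-equivalent) was measured after 1 hr compound exposure at 37 C, 5% CO2. Cells were HepG2, plated overnight at 37 C in MEM plus 10% FBS.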

[19] = molecular target: Glucocorticoid receptor (Homo sapiens) (UniProt P04150); test: qHTS assay to identify small molecule agonists of the glucocorticoid receptor (GR) signaling pathway (AID 720691; active means well fitted activation curve with a large enough effect in the signal ratio in the repeat runs, not every such curve was filed as active; inconclusive means weak or mixed curves, or effect the other way; inactive means no such curve, though single readings can be large or run the other way; the % refers to the signal ratio; further: potency means the concentration at half of the fitted maximal effect); details: GR-bla HeLa, beta-lactamase reporter ratio, 18 h; activation: at 62.4 µM (top of the series)
Outline: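 qHTS in GR-bla HeLa cells: 4 h settling at 37 C/5% CO2, 18 h compound incubation at 37 C, 2 h LiveBLAzer B/G FRET substrate at room temperature, fluorescence intensity measured.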

[20] = molecular target: Glucocorticoid receptor (Homo sapiens) (UniProt P04150); test: qHTS assay to identify small molecule antagonists of the glucocorticoid receptor (GR) signaling pathway (AID 720692; active means well fitted inhibition curve with a large enough effect in the signal ratio in the repeat runs, not every such curve was filed as active; inconclusive means weak or mixed curves, or effect the other way; inactive means no such curve, though single readings can be large or run the other way; the % refers to the signal ratio); details: GR-bla HeLa, beta-lactamase FRET ratio, dexamethasone-stimulated, 18 h; series mostly up to 58.5 µM
Outline: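 Inhibition of glucocorticoid signalling is measured in HeLa cells with a GRE-controlled beta-lactamase reporter; cells are co-treated with compound and 5 nM dexamethasone (final) for 18 h before FRET substrate readout.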

Measured: Potency

Glucocorticoid receptor (Homo sapiens), sequence (P04150 whole entry, looked up): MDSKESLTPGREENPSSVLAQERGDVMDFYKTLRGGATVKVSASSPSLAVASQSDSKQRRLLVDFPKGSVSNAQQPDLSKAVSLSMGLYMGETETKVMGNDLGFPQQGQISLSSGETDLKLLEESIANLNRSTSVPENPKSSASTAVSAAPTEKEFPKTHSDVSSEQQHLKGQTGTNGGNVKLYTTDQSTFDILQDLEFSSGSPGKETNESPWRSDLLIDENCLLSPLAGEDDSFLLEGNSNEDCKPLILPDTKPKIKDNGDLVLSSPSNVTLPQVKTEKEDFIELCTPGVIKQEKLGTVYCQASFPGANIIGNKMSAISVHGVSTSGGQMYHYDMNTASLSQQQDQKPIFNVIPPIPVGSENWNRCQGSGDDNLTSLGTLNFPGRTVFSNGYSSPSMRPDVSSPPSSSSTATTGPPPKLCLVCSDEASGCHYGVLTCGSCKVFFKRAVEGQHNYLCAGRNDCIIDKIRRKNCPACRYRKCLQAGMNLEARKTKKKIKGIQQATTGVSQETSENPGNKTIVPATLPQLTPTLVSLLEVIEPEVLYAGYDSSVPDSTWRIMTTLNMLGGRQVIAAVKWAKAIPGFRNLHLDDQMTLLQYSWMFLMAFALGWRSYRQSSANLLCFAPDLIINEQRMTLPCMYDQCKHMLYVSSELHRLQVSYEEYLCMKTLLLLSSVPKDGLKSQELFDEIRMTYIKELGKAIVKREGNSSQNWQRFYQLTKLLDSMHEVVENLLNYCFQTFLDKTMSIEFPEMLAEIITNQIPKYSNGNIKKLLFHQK

CC(CNC(=O)c1cccnc1)NC(=O)c1cccnc1 (stereo not given)
not listed: [20]
inactive: all other assays above

N#Cc1c(N(CC(=O)O)CC(=O)O)sc(C(=O)O)c1CC(=O)O
not listed: [19] | [20]
inactive: all other assays above

COC(=O)C(CN)c1c[nH]c2ccc(OC)cc12 (stereo not given)
not listed: [19] | [20]
inactive: all other assays above

CCC1OC(=O)C[C@@H](O)[C@H](C)[C@@H](O[C@@H]2O[C@H](C)C[C@H](N(C)C)[C@H]2O)[C@@H](CC=O)C[C@@H](C)C(=O)/C=C/[C@]2(C)OC2C1C (stereo not given in full)
active: [1] 29.8 µM
not listed: [19] | [20]
inactive: all other assays above

O=P(O)(O)OP(=O)(O)OP(=O)(O)O
inactive: all assays above

CC(C)C[C@@H](NC(=O)[C@@H](O)[C@H](N)Cc1ccccc1)C(=O)O
not listed: [19] | [20]
inactive: all other assays above

FC(F)(F)C(F)(F)C(F)(F)C(F)(F)C(F)(F)F
not listed: [19] | [20]
inactive: all other assays above

CC(C)(COP(=O)(O)OP(=O)(O)OC[C@H]1O[C@@H](n2cnc3c(N)ncnc32)[C@H](O)[C@@H]1OP(=O)(O)O)C(O)C(=O)NCCC(=O)NCCS (stereo not given in full)
not listed: [19] | [20]
inactive: all other assays above

NC(=O)CC[C@@H]1NC(=O)[C@H](Cc2ccccc2)NC(=O)[C@H](Cc2ccc(O)cc2)NC(=O)[C@@H](N)CSSC[C@@H](C(=O)N2CCC[C@H]2C(=O)N[C@@H](CCCN=C(N)N)C(=O)NCC(N)=O)NC(=O)[C@H](CC(N)=O)NC1=O
not listed: [19] | [20]
inactive: all other assays above

CC[C@@H](C(=O)[C@@H](C)[C@@H](O)[C@H](C)CCc1ccc(C)c(O)c1C(=O)O)[C@H]1O[C@](CC)([C@H]2CC[C@](O)(CC)[C@H](C)O2)C[C@@H]1C
active: [1] 23.7 µM | [3] 26.6 µM | [4] 23.7 µM | [5] 5.96 µM | [6] 1.06 µM | [19] 16.9 µM [inconclusive]
not listed: [20]
inactive: all other assays above

NCC1CCC(C(=O)O)CC1 (stereo not given)
not listed: [19] | [20]
inactive: all other assays above

CC/C(=C(/CC)c1ccc(OP(=O)(O)O)cc1)c1ccc(OP(=O)(O)O)cc1
not listed: [19] | [20]
inactive: all other assays above

Source: PubChem BioAssay (Tox21)
